Screens deposited in PubChem by National Center for Advancing Translational Sciences (NCATS).
Hits are enriched below; roughly 19% of the tested compounds scored in any of these assays.
TDP1 cell CPT = DT40-hTDP1 cell growth loss with CPT | chicken DT40 Tdp1-/-;hTDP1 cells + 20 nM CPT, ATP luminescence, 48 h | Potency, µM (titrated, usually from 46.2 µM), inactives show at the top dose activity change, negative = growth inhibition, usual class: inhibitors | hit rate 12% among 420,000; further: potency means the concentration at half of the fitted maximal effect; nearly all actives have a fitted effect of over 55% in size
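Cell growth measured by CellTiter-Glo luminescence after a minimum 48 h, 37 C compound exposure with 20 nM CPT in Tdp1-knockout DT40 cells stably expressing hTDP1, seeded 400/well; qHTS titration format.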
IL-1B inflam inh = inflammasome signaling inhibition, IL-1 beta readout; THP-1 LPS/ATP IL-1B secretion, AlphaLISA, 16 h; stronger effect = lower value; activity change, % at 57.5 µM; hit rate 4.7% among 360,000; AID 743279; in the data active means activity change below about -50%; inconclusive means mostly about -30% to -49%
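Secreted IL-1B measured by AlphaLISA bead assay after 16 h compound exposure of THP-1 cells; compounds (final up to 57.5 uM) added 1 h before LPS (250 ng/mL) and ATP (1.25 mM) stimulation; lower signal means less secretion.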
Giardia kill = kills Giardia lamblia; Giardia lamblia trophozoite viability; activity change, % at 7.66 µM, hits read low; hit rate 0.15% among 340,000; in the data active means activity change below about -80%; inconclusive means between about -30% and that limit;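 further: parasites exposed to compound for two days anaerobically before the ATP read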
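ATP-content bioluminescence gauges trophozoite survival. Cells (100/well) receive compound and incubate anaerobically for 48 hrs at 37 deg C; detection reagent follows for 15-30 min at room temperature.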
DT40 TDP1 no CPT = qHTS for Inhibitors of human tyrosyl-DNA phosphodiesterase 1 (TDP1): qHTS in cells in absence of CPT. hit rate 15% among 420,000. DT40 Tdp1-/- hTDP1 cells, no CPT, ATP luminescence, 48 h. AID 686978, 2013. Potency, µM (series often up to 46.2 µM), without a hit: at the highest dose activity change, negative = growth inhibition, actives largely listed as inhibitors; further: potency means the concentration at half of the fitted maximal effect; nearly all actives have a fitted effect of over 55% in size
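Luminescent ATP content (CellTiter-Glo) served as the growth readout. Knockout chicken DT40 cells expressing human TDP1 were exposed to compounds without camptothecin for a minimum 48 hr at 37 °C.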
ELG1 DNA repair = inhibitors of ELG1-dependent DNA repair in HEK293T cells; HEK293T ELG1-luciferase reporter, luminescence, 16 h; DNA damage induced by 5-fluorouridine; Potency, µM (top dose mostly 46.1 µM), without a hit: at the top dose activity change, negative = inhibition, usual class: inhibitors; hit rate 2.3% among 330,000; further: potency means the concentration at half of the fitted maximal effect; nearly all actives have a fitted effect of over 55% in size
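Quantitative HTS, concentration-response format. 2,000 cells/well co-treated with 5-fluorouridine and compound, 16 hr in 5% CO2 at 37 °C; ONE-Glo luminescence read after 30 min.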
TDP1 block = inhibitors of human tyrosyl-DNA phosphodiesterase TDP1; Q9NUW8; recombinant TDP1, AlphaScreen DNA substrate cleavage; Potency, µM (highest dose often 130 µM), without a hit: top-dose activity change, negative = inhibition, usual class: inhibitors; hit rate 0.28% among 350,000; AID 485290; further: potency means the concentration at half of the fitted maximal effect; nearly all actives have a fitted effect of over 40% in size
Target sequence (Q9NUW8 whole entry, looked up): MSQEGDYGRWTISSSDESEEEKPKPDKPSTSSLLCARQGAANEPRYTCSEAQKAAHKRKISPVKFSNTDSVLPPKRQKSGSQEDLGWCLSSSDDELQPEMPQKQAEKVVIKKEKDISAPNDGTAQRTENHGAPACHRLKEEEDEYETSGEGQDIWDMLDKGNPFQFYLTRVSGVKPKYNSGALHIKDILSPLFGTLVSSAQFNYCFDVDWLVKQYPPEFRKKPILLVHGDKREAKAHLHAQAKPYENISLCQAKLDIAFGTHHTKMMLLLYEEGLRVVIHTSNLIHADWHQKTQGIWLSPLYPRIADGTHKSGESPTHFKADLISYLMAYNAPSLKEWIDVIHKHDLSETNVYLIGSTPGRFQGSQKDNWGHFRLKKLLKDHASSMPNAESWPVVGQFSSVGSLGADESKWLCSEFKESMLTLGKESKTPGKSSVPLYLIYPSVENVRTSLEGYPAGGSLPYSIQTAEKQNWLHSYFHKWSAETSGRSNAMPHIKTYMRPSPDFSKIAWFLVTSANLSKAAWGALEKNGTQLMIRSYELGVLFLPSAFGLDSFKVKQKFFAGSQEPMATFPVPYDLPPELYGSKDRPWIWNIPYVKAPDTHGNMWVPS
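Compounds were preincubated with Tdp1 (1 nM final) for 15 min at room temperature before substrate (15 nM final) started a 5 min reaction; beads (10 ug/ml final) were then added for 10 min before AlphaScreen detection.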
* = called active by the depositor; ? = inconclusive; . = not tested or not shown; ! = not confirmed by another sample; [ ] = another dose, or the depositor's remark. Unless noted, the call rests on the fitted dose curve; in most records, active means well fitted curve in the direction sought with a large enough effect; inconclusive means small, poorly fitted or top-dose-only effect, or another doubt; inactive means no such curve, though single readings can be large; an effect the other way counts as inactive or inconclusive. On the % scale 0 is the no-effect control and ±100 the full control effect.

SMILES	TDP1 cell CPT	IL-1B inflam inh	Giardia kill	DT40 TDP1 no CPT	ELG1 DNA repair	TDP1 block
Cc1ccccc1-n1c2nc(=O)[nH]c(=O)c-2cc2c(Cl)cccc21	0.82µM*	.	.	0.52µM*	.	4%[12.3 µM]
Cc1ccc(NC(=O)c2oc3ccc(S(=O)(=O)N(C)C4CCCCC4)cc3c2C)c(C)c1	?	.	.	15µM*	.	-5%
CCOc1ccc(-c2nnc(SCC(=O)NC(C)CC)nc2-c2ccc(OCC)c(OC)c2)cc1OC (centres undefined)	-26%	.	.	?	.	6%
COC(=O)CN1C(C(=O)c2ccccc2)=C(OC(=O)c2ccccc2)c2ccccc2S1(=O)=O	16µM*	.	.	26µM*	.	7%
C/C=C/c1cc(CN2CCN(c3ccccc3)CC2)c(O)c(OC)c1	-17%	14	5	12%	19%	5%
CC1CCN(C(=O)c2cc3c(=O)n(C)c4cc(Cl)ccc4c3s2)CC1	2%	.	.	-9%	.	-9%
CCc1ccc2[nH]c3nc(N/N=C/c4ccc(O)cc4O)nnc3c2c1	?	150	-1	?	-26%	.
Cc1ccc(-n2c(=O)c3c(cnn3C)n(CC(=O)Nc3ccc(C)cc3C)c2=O)cc1	-24%	.	.	-14%	.	6%
CCOC(=O)c1cc(CC)sc1NC(=O)c1cc([N+](=O)[O-])ccc1N1CCOCC1	3.7µM*	72	-3	1.3µM*	-4%	5%
O=C(Nc1ccccc1)Nc1cc([N+](=O)[O-])ccc1F	0%	-6	1	?	-14%	0%
CCN(CC)c1ccc(/C=C/c2cccc[n+]2C)c(OC)c1	1.2µM*	-92*	9	0.052µM*	-9%	.
O=S(=O)(c1cccc(C(F)(F)F)c1)N1CCN(c2nc(-c3ccccc3)nc3ccccc23)CC1	-17%	.	-7	-9%	.	1%
CC(=O)NCCC1CCCCN1C(=O)c1cc(COc2cc(C)ccc2C)on1 (centres undefined)	-14%	-8	-5	-24%	?	1%
Cc1n[nH]c(=S)n(/N=C/c2cccs2)c1=O	?	-6	9	6.5µM*	16%	7%
Cc1nc2c(C(=O)NCCc3ccc(Cl)cc3)cnn2c(C)c1Cc1ccc(F)cc1	16µM*	.	.	?	.	8%
CCn1cc(CNC(=O)c2ccc3nc(Cc4ccccc4F)oc3c2)cn1	12µM*	?	-9	12µM*	4%	6%
Cc1ccc(Cn2c(CN3CCN(c4cccc(Cl)c4)CC3)nc3c2c(=O)n(C)c(=O)n3C)cc1	18µM*	.	.	?	.	5%
Cc1ccc(NC(=O)C2CCN(S(=O)(=O)c3cccc4nonc34)CC2)nc1	-6%	8	26	-15%	21µM*	3%
Cc1ccc(NC(=O)C2CCCN(C(=O)c3cnn(-c4ccc(F)cc4)c3-n3cccc3)C2)c(Cl)c1 (centres undefined)	.	.	.	.	.	8%
COc1cc(C(=O)NCC(c2cccs2)S(=O)(=O)c2cccs2)cc(OC)c1OC (centres undefined)	?	.	.	?	.	0%
CCCCCCCC[N+](CCCCCCCC)(CCCCCCCC)CCCCCCCC	.	.	.	.	.	0%
c1ccc(C2Nc3ccccc3-c3nc4ccccc4n32)cc1 (centres undefined)	?	?	0	?	?	-4%
CCOC(=O)c1cccc(N2C(N)=NC(N)=NC2(C)C)c1	-23%	0	14	4.1µM*	-2%	5%
Cc1csc(NC(=O)Cc2nn(C)c(=O)c3ccccc23)n1	10µM*	-8	4	8.2µM*	?	4%
